For 39 compounds, parasite growth, % of control (lower = inhibition) results are on record in PubChem BioAssay (NCATS).

Starred links: 1 amine or outer side, 2 acyl side, 3 side chain; linkers in the order of their positions; H or OH if unused. Positions of bridges follow the written chain, without caps; N, C: chain ends. Non-standard residues stand in square brackets, D forms with d. Residues, ends and D or L forms follow the SMILES beside them. ξ: configuration not given here. *: point of attachment. ΔAla(3-NHCONH2) = NC(=O)NC=C(N)C(=O)O; X1 = NC1=NCCC(C(N[*:1])C(=O)[*:2])N1; ξβ3hOrn = NCCCC(N)CC(=O)*; Dap = NC[CH](N)C(=O)O

One assay can be described thus: qHTS profiling of the MIPE4 collection as inhibitors of Plasmodium falciparum (DD2) proliferation (Rep 2) (AID 743346). As to conditions: P. falciparum Dd2 in erythrocytes, SYBR Green DNA, 72 h; at 0.217 µM (top of the series). An excerpt: Plasmodium falciparum is a virulent malarial parasite that kills 1-2 million people worldwide each year. Transmitted by mosquitoes, the sporozoite form of the parasite enters the blood stream to infect hepatocytes, where they become merozoites that infect red blood cells (erythrocytes). Within erythrocytes, merozoites begin a […] cycle of growth and division, after which the parasite is released to infect new red blood cells. Gametocytes, which form within erythrocytes as well, circulate in the bloodstream and are ingested by the mosquito, thereby completing the life cycle. To profile malarial isolates for differential chemical responses and to identify inhibitors of malarial growth, an assay that measures P. falciparum growth and replication within erythrocytes was employed. This assay uses a DNA binding fluorescent dye (SYBR Green) to detect parasite DNA following cell lysis. Because mature erythrocytes lack DNA, only Plasmodium-derived DNA is detected.
The SYBR Green viability assay was adapted from a method described previously (Plouffe et al., 2008). For screening 3 ul culture medium was dispensed into 1536 well black clear bottom plates (Aurora Biotechnologies) using a Multidrop Combi (Thermo Fisher Scientific Inc.), 23 nL compounds in DMSO were added by a pin tool (Kalypsys), and 5 ul of erythrocytes infected with P. falciparum (0.3% parasitemia, 2.5% hematocrit final concentration) were added. The plates were incubated at 37 C in a humidified incubator in 5% CO2 for 72 h, and 2 ul lysis buffer (20 mM Tris HCl, 10 mM EDTA, 0.16% saponin, 1.6% triton X, 10X SYBR Green I supplied as 10,000X […] by Invitrogen) was added to each well. The plates were mixed for 25 sec with gentle shaking and incubated overnight at room temperature in the dark. The following morning, fluorescence intensity at 485(14) nm excitation and 535(25) nm emission wavelengths was measured on an EnVision (Perkin Elmer) plate reader. Plate reads were normalized relative to the control inhibitor (0.29 uM artemisinin) and vehicle (DMSO) wells present on each plate and then corrected by an algorithm using vehicle-only control plates at the beginning and end of the compound plate stack.
A general note: In qHTS, concentration-response curves come from the screen itself.
For `NCCCC(N)CC(=O)NCC1NC(=O)C(CO)NC(=O)C(N)CNC(=O)C(C2CCN=C(N)N2)NC(=O)C(=CNC(N)=O)NC1=O` (stereo not drawn) (H-[Dap]S[Dap](ξβ3hOrn)[ΔAla(3-NHCONH2)][X1]; lactam 1-C; configuration not given here), the parasite growth, % of control (lower = inhibition) worked out at 121%.

The assay is the same for the next values; noted with them: P. falciparum Dd2 in erythrocytes, SYBR Green DNA, 72 h; at 28.5 µM.
Consider `NCCCC(N)CC(=O)NCC1NC(=O)C(CO)NC(=O)C(N)CNC(=O)C(C2CCN=C(N)N2)NC(=O)C(=CNC(N)=O)NC1=O` (stereo not drawn) (H-[Dap]S[Dap](ξβ3hOrn)[ΔAla(3-NHCONH2)][X1]; lactam 1-C; configuration not given here), for which the parasite growth, % of control (lower = inhibition) turned out to be 113%.

Staying with this assay, now noted: P. falciparum Dd2 in erythrocytes, SYBR Green DNA, 72 h; at 28.5 µM unless noted.
For `Cn1c(CCCC(=O)O)nc2cc(N(CCCl)CCCl)ccc21`, the parasite growth, % of control (lower = inhibition) worked out at 85.2%.

As to `C[C@@H]1[C@@H](CC(C[C@H]2O[C@@H]3O[C@]4(C)CC[C@@H]5[C@H](C)CC[C@@H]([C@H]2C)[C@@]35OO4)C[S+](=O)([O-])c2ccc(COC(=O)N(C)C)cc2)O[C@@H]2O[C@]3(C)CC[C@H]4[C@H](C)CC[C@@H]1[C@@]24OO3` (stereo not given in full), the parasite growth, % of control (lower = inhibition) amounted to 23.2%.

Turning to `O=NN(CCCl)C(=O)NC1CCCCC1`, the parasite growth, % of control (lower = inhibition) worked out at 72.9%.

Turning to `C[C@@H]1O[C@@H](O[C@H]2C[C@@H](O)[C@]3(CO)[C@H]4[C@H](O)C[C@]5(C)[C@@H](C6=CC(=O)OC6)CC[C@]5(O)[C@@H]4CC[C@]3(O)C2)[C@H](O)[C@H](O)[C@H]1O`, the parasite growth, % of control (lower = inhibition) came to 124%.

As for `COC1(CS(=O)c2ccccc2)CCN(CCc2c[nH]c3ccc(F)cc23)CC1` (stereo not given), the parasite growth, % of control (lower = inhibition) was 66.8%.

In the case of `CO[C@]12CC[C@@]3(C[C@@H]1[C@](C)(O)C(C)(C)C)[C@@H]1Cc4ccc(O)c5c4[C@@]3(CCN1CC1CC1)[C@H]2O5`, the parasite growth, % of control (lower = inhibition) is 19.3% [at 57.2 µM].

On to `Cc1sc2c(c1C)C(c1ccc(Cl)cc1)=N[C@@H](CC(=O)OC(C)(C)C)c1nnc(C)n1-2`, for which the parasite growth, % of control (lower = inhibition) stood at 29.2%.

Regarding `CN(C)CCc1ccc(O)cc1`, the parasite growth, % of control (lower = inhibition) turned out to be 111%.

Consider `Cc1cccc(C)c1NC(=O)CN1CCCC1=O`, for which the parasite growth, % of control (lower = inhibition) amounted to 129%.

For the compound `Cc1ccnc2c1NC(=O)c1cccnc1N2C1CC1`, the parasite growth, % of control (lower = inhibition) is 83.7%.

Turning to `CN(C)[C@@H]1C(=O)C(C(N)=O)=C(O)[C@@]2(O)C(=O)C3=C(O)c4c(O)cccc4[C@@](C)(O)[C@H]3C[C@@H]12`, the parasite growth, % of control (lower = inhibition) amounted to 30.2%.

For the compound `CCCC(C)(COC(N)=O)COC(=O)NC(C)C` (stereo not given), the parasite growth, % of control (lower = inhibition) is 119%.

`CC(O)(CS(=O)(=O)c1ccc(F)cc1)C(=O)Nc1ccc(C#N)c(C(F)(F)F)c1` (stereo not given): the parasite growth, % of control (lower = inhibition) was 64.8%.

Consider `Oc1cc(Cl)ccc1Oc1ccc(Cl)cc1Cl`, for which the parasite growth, % of control (lower = inhibition) is 20.6%.

As for `Cc1cc2c(s1)Nc1ccccc1N=C2N1CCN(C)CC1`, the parasite growth, % of control (lower = inhibition) worked out at 49.7%.

For the compound `COC[C@@H](NC(C)=O)C(=O)NCc1ccccc1`, the parasite growth, % of control (lower = inhibition) is 165%.

As for `COc1ccc(C(CN(C)C)C2(O)CCCCC2)cc1` (stereo not given), the parasite growth, % of control (lower = inhibition) is 42.9%.

Consider `COc1cc2c(c(OC)c1OC)-c1ccc(OC)c(=O)cc1[C@@H](NC(C)=O)CC2`, for which the parasite growth, % of control (lower = inhibition) turned out to be 42.5%.

With `O=c1[nH]cc(F)c(=O)[nH]1`, the parasite growth, % of control (lower = inhibition) was determined as 44.8%.

Consider `Cc1c(OCC(F)(F)F)ccnc1CS(=O)c1nc2ccccc2[nH]1` (stereo not given), for which the parasite growth, % of control (lower = inhibition) worked out at 42.1%.

Take `CC(C)C(=O)Nc1ccc([N+](=O)[O-])c(C(F)(F)F)c1`: the parasite growth, % of control (lower = inhibition) was 69.2%.

With `O=C(OC1C[C@H]2CC[C@@H](C1)[N+]21CCCC1)C(O)(c1ccccc1)c1ccccc1` (stereo not given in full), the parasite growth, % of control (lower = inhibition) came out at 30.4%.

As to `CNC(=O)N1N=C(c2ccc(N)cc2)c2cc3c(cc2CC1C)OCO3` (stereo not given), the parasite growth, % of control (lower = inhibition) came out at 67.9%.

Consider `COc1ccc2c(c1OC)CN1CCc3cc4c(cc3C1C2)OCO4` (stereo not given), for which the parasite growth, % of control (lower = inhibition) turned out to be 10.1%.

With `CCN(C)C(=O)Oc1cccc([C@H](C)N(C)C)c1`, the parasite growth, % of control (lower = inhibition) was found to be 69.6%.

Take `CC(C)CC(N(C)C)C1(c2ccc(Cl)cc2)CCC1` (stereo not given): the parasite growth, % of control (lower = inhibition) worked out at 137%.

In the case of `Cc1cc(SCc2sc(-c3ccc(C(F)(F)F)c(F)c3)nc2C)ccc1OCC(=O)O`, the parasite growth, % of control (lower = inhibition) came to 50.9%.

As for `C=C(C)[C@H]1Cc2c(ccc3c2O[C@@H]2COc4cc(OC)c(OC)cc4[C@@H]2C3=O)O1`, the parasite growth, % of control (lower = inhibition) stood at 35.5%.

Consider `C[C@@H]1[C@@H](C(=O)C[C@H]2O[C@@H]3O[C@]4(C)CC[C@@H]5[C@H](C)CC[C@@H]([C@H]2C)[C@@]35OO4)O[C@@H]2O[C@]3(C)CC[C@H]4[C@H](C)CC[C@@H]1[C@@]24OO3`, for which the parasite growth, % of control (lower = inhibition) was 8.22%.

Regarding `COc1ccc(C(=O)c2c(C)n(CCN3CCOCC3)c3ccccc23)cc1`, the parasite growth, % of control (lower = inhibition) worked out at 66.9%.

With `CNC(=O)c1ccc(N2C(=S)N(c3ccc(C#N)c(C(F)(F)F)c3)C(=O)C23CCC3)cc1F`, the parasite growth, % of control (lower = inhibition) was 45.4%.

On to `C#CCN(C)[C@H](C)Cc1ccccc1`, for which the parasite growth, % of control (lower = inhibition) is 124%.

Turning to `CC1=C2C[C@@H]3[C@@H](CC=C4C[C@@H](O)CC[C@@]43C)[C@@H]2CC[C@]12O[C@H]1C[C@H](C)CN[C@H]1[C@H]2C`, the parasite growth, % of control (lower = inhibition) came out at 33.5%.

On to `O=C1CC[C@@]2(O)[C@H]3Cc4ccc(O)c5c4[C@@]2(CCN3CC2CC2)[C@H]1O5`, for which the parasite growth, % of control (lower = inhibition) amounted to 64.4%.

Take `O=NN(CCCl)C(=O)NCCCl`: the parasite growth, % of control (lower = inhibition) worked out at 150%.

On to `Cc1nc2n(c(=O)c1CCN1CCC(c3noc4cc(F)ccc34)CC1)CCCC2`, for which the parasite growth, % of control (lower = inhibition) turned out to be 48.7%.

Consider `O=c1[nH]c2ccccc2n1CCCN1CCC(n2c(=O)[nH]c3cc(Cl)ccc32)CC1`, for which the parasite growth, % of control (lower = inhibition) is 31.2%.

`CS(=O)c1ccc(-c2nc(-c3ccc(F)cc3)c(-c3ccncc3)[nH]2)cc1` (stereo not given): the parasite growth, % of control (lower = inhibition) worked out at 30.3% [at 57.5 µM].
